Most compounds without a hit are left out; they make up all but 11% or so of the library.
HP1b chromo inh: HTS for Inhibitors of HP1-beta Chromodomain Interactions with Methylated Histone Tails; AlphaScreen HP1-beta / biotin-H3K9me3 peptide binding; 390,000 tested, 0.56% active; Chromobox protein homolog 1 (Homo sapiens), P83916; Potency, µM (highest dose often 114 µM), for inactives: top-dose activity change, negative = inhibition, usual class: inhibitors; note: nearly all actives have a fitted effect of over 70% in size
Target sequence (P83916 whole entry, looked up): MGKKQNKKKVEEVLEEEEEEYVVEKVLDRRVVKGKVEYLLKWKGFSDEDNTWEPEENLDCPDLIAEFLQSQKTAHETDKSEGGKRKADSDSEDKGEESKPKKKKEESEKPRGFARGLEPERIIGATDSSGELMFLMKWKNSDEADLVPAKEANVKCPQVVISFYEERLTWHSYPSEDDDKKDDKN
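Compound inhibition of the preformed complex between 50 nM HP1-beta and 50 nM biotinylated H3K9me3 peptide was read by AlphaScreen. Buffer was PBS pH 7.4 with 0.01% Tween-20. Incubations ran 30 min at room temperature, with 10 ug/mL donor/acceptor beads.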
L3MBTL1 block: qHTS Assay for the Inhibitors of L3MBTL1; 230,000 tested, 0.66% active; AID 485360, 2010; Lethal(3)malignant brain tumor-like protein 1 (Homo sapiens), Q9Y468; Potency, µM (highest dose often 57.1 µM), for the others: top-dose activity, negative = inhibition, usual class: inhibitors; AlphaScreen L3MBTL1–H3K9me1 peptide binding; note: % is set by controls: 0 for no effect and ±100 for the full control effect; nearly all actives have a fitted effect of over 60% in size
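Read-out is AlphaScreen signal from streptavidin donor and nickel chelate acceptor beads (10 ug/mL final each) bridging L3MBTL1 (50 nM) and biotinylated K9-monomethylated H3(1-15) peptide (75 nM), after 30 min compound exposure at room temperature.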
G9a block: qHTS Assay for Inhibitors of Histone Lysine Methyltransferase G9a; Histone-lysine N-methyltransferase EHMT2 (Homo sapiens), Q96KQ7; G9a H3K9 monomethylation, AlphaScreen, 2 h; Potency, µM (highest dose often 102 µM), without a hit: at the highest dose activity, negative = inhibition, actives largely listed as inhibitors; 350,000 tested, 8.8% active; AID 504332, 2011; note: % is set by controls: 0 for no effect and ±100 for the full control effect; nearly all actives have a fitted effect of over 75% in size
Target sequence (Q96KQ7 913-1193 limits assumed): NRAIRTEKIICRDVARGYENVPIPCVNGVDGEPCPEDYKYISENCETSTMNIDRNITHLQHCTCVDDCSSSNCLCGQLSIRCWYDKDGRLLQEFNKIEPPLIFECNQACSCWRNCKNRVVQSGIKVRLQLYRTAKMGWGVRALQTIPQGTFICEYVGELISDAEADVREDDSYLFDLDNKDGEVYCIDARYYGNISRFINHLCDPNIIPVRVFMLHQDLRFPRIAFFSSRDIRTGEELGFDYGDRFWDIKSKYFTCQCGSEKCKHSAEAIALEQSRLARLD
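Signal arises when biotinylated H3K9 peptide, once monomethylated, bridges streptavidin donor and antibody-captured acceptor beads. Enzyme at 20 nM was preincubated 15 min with test compounds; peptide 500 nM and SAM 20 uM then reacted for 2 h.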
JMJD2A Tudor inh: qHTS Assay for Inhibitors of JMJD2A-Tudor Domain | 390,000 tested, 4.4% active | Potency, µM (doses to about 114 µM), without a hit: top-dose activity change, negative = inhibition, most hits filed as inhibitors | AlphaScreen JMJD2A-Tudor / H3K4me3 peptide binding | AID 504339, 2011; note: % is set by controls: 0 for no effect and ±100 for the full control effect; nearly all actives have a fitted effect of over 50% in size
BAZ2B inh: qHTS Assay for Inhibitors of BAZ2B; 360,000 tested, 4.4% active; Bromodomain adjacent to zinc finger domain protein 2B (Homo sapiens), Q9UIF8; Potency, µM (titrated, usually from 114 µM), for inactives: top-dose activity change, negative = inhibition, hits mostly inhibitors; AlphaScreen BAZ2B-H3K14Ac peptide displacement; note: % is set by controls: 0 for no effect and ±100 for the full control effect; nearly all actives have a fitted effect of over 60% in size
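BAZ2B 50 nM plus b-H3(5-23)K14Ac 50 nM, PBS pH 7.4/0.01% Tween-20, 30 min RT; compound added (max 110 uM), 30 min RT; streptavidin donor/Ni-chelate acceptor beads 10 ug/mL final, 20 min dark; AlphaScreen read.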
Numbers without * were called inactive; [ ] = dose if it differs, or a comment. Calls come from the whole dose curve; as a rule, active = well fitted inhibition curve with a large enough effect; inconclusive = small, poorly fitted or top-dose-only effect; inactive = no such curve, though single readings can be large or run the other way. Potency is the fitted concentration of half-maximal effect.

`CCOC(=O)c1cc(-c2ccccc2)n(-c2cccc(C(=O)Nc3ccc(OCC)cc3)c2)c1C` gave HP1b chromo inh -7%, G9a block -29%[59 µM], JMJD2A Tudor inh -34% and BAZ2B inh inconclusive.
For COc1cccc(/C=N/Nc2nc3ccccc3[nH]2)c1O the results were HP1b chromo inh 12%, L3MBTL1 block 19%, JMJD2A Tudor inh inconclusive and BAZ2B inh 4%.
O=C(Nc1nc(=O)c2ccccc2s1)c1ccc(Cl)cc1 was read as HP1b chromo inh 27%, L3MBTL1 block -2%, G9a block 4µM*, JMJD2A Tudor inh -17%[11.4 µM] and BAZ2B inh -19%.
`Cc1ccccc1NC(=O)CN(C)S(=O)(=O)c1cccc2nsnc12` gave HP1b chromo inh -8%, G9a block 8%[59 µM], JMJD2A Tudor inh -12% and BAZ2B inh 6%.
`CN(C)c1ccc(NC(=O)COC(=O)CNC(=O)c2cccs2)cc1` gave HP1b chromo inh -1%, L3MBTL1 block -17%, G9a block -10%[12.7 µM], JMJD2A Tudor inh inconclusive and BAZ2B inh inconclusive.
CCOc1ccc(NS(=O)(=O)c2ccc3[nH]c4c(c3c2)CCCCC4)cc1 was read as HP1b chromo inh -14%, G9a block inconclusive, JMJD2A Tudor inh 28µM* and BAZ2B inh -27%[57.1 µM].
Cc1ccc(-n2c(C)nn(-c3ncc(C(F)(F)F)cc3Cl)c2=O)cc1 was read as HP1b chromo inh 71%, G9a block -2%[59 µM], JMJD2A Tudor inh -1% and BAZ2B inh -6%.
C[C@@H]1C(=O)N(S(=O)(=O)c2ccc([N+](=O)[O-])cc2)[C@H]1c1ccc(F)cc1 was read as HP1b chromo inh 35% and JMJD2A Tudor inh -5%.
`C=CCN1C(=O)/C(=C2/Sc3ccccc3N2CC)SC1=S` gave HP1b chromo inh 35%, L3MBTL1 block 8%, G9a block 1%, JMJD2A Tudor inh -8% and BAZ2B inh 9%.
CSc1ccccc1NC(=O)C1=CC(c2ccc3c(c2)OCO3)=NS(=O)(=O)N1C was read as HP1b chromo inh 23%, G9a block -29%[59 µM], JMJD2A Tudor inh -12% and BAZ2B inh -3%.
COc1ccc(Cl)cc1NC(=O)c1oc2ccc(S(=O)(=O)N3CCCCC3)cc2c1C was read as HP1b chromo inh 24%, G9a block 5%[59 µM], JMJD2A Tudor inh -13% and BAZ2B inh 0%.
Screening CCOC(=O)C(N)CSC1CC(=O)N(c2ccc(C(=O)OC)cc2)C1=O (centres undefined) returned HP1b chromo inh -16%, L3MBTL1 block 10%, G9a block 8.9µM*, JMJD2A Tudor inh inconclusive and BAZ2B inh -3%.
`CSc1ccc(N/N=C(/C#N)S(=O)(=O)C(C)(C)C)cc1` gave HP1b chromo inh inconclusive, G9a block 50µM*, JMJD2A Tudor inh -26%[11.4 µM] and BAZ2B inh inconclusive.
COc1ccccc1N1CCN(C(=O)c2ccc(N(C)S(=O)(=O)c3ccccc3)cc2)CC1 was read as HP1b chromo inh -15%, G9a block 5%[59 µM], JMJD2A Tudor inh -30% and BAZ2B inh -18%.
CCOC(=O)c1nc2cc3n(c(C)c-2c1C)C(C)C(C)=C3C (centres undefined) was read as HP1b chromo inh 24%, L3MBTL1 block -2%, G9a block -39%[12.7 µM], JMJD2A Tudor inh -18% and BAZ2B inh -1%.
Screening c1ccc(CNc2ncnc3c2ncn3Cc2ccccc2)cc1 returned HP1b chromo inh 30% and JMJD2A Tudor inh -17%.
For CC(C)CC(NC(N)=O)C(=O)OCC(=O)N(Cc1ccccc1)Cc1ccccc1 (centres undefined) the results were HP1b chromo inh 0%, G9a block 3%, JMJD2A Tudor inh -10% and BAZ2B inh 4%.
`O=C(CSc1ccccc1C(=O)N1CCN(c2ccccc2)CC1)N1CCCC1` gave HP1b chromo inh 43%, L3MBTL1 block 1%, G9a block 13µM*, JMJD2A Tudor inh 3% and BAZ2B inh -5%.
For S=c1nc(COc2ccccc2)[nH]c2ccccc12 the results were HP1b chromo inh -11%, G9a block 18µM*, JMJD2A Tudor inh -28% and BAZ2B inh -3%.
`O=C1Nc2cc(Cl)cnc2N2CCCC12` (centres undefined) gave HP1b chromo inh 13%, L3MBTL1 block -10%, G9a block 8.9µM*, JMJD2A Tudor inh -35% and BAZ2B inh -2%.
For O=C(CCCOc1ccccc1)Nc1cc(S(=O)(=O)N2CCOCC2)ccc1N1CCOCC1 the results were HP1b chromo inh 44%, L3MBTL1 block -4%, G9a block 7%[12.7 µM], JMJD2A Tudor inh -8% and BAZ2B inh 2%.
`O=C(OCC(=O)N1N=C(c2ccc(Cl)cc2)CC1c1ccco1)c1cccnc1` (centres undefined) gave HP1b chromo inh inconclusive, L3MBTL1 block -91% and JMJD2A Tudor inh 35µM*.
Screening N#Cc1c(NC(=O)c2ccc([N+](=O)[O-])o2)sc2c1CCC2 returned HP1b chromo inh inconclusive, G9a block 32µM*, JMJD2A Tudor inh inconclusive and BAZ2B inh 40µM*.
[O-]/C(=C(\C(=S)Nc1cccc2ccccc12)[n+]1ccccc1)c1ccc(Cl)s1 was read as HP1b chromo inh inconclusive, L3MBTL1 block inconclusive, G9a block inconclusive, JMJD2A Tudor inh inconclusive and BAZ2B inh 35µM*.
Screening S=c1[nH]nc(Nc2cccc3ccccc23)s1 returned HP1b chromo inh 40µM*, L3MBTL1 block -18%, G9a block 0.32µM*, JMJD2A Tudor inh 18µM* and BAZ2B inh inconclusive.
`CC1(c2ccccc2)NC(=S)N2C1NC(=S)N2c1ccccc1` (centres undefined) gave HP1b chromo inh 15%, G9a block 50µM*, JMJD2A Tudor inh inconclusive and BAZ2B inh -35%.
For COC(=O)c1cc(NC(=O)c2ccccc2)c(=O)oc1C/C=N\OCc1ccc(Cl)cc1Cl the results were HP1b chromo inh 0%, G9a block 40µM*, JMJD2A Tudor inh -30% and BAZ2B inh -9%.
Screening CCOC(=O)C1=C(C)NC2=C(C(=O)c3ccccc32)C1c1ccc(O)cc1 (centres undefined) returned HP1b chromo inh -24%, L3MBTL1 block -12%, G9a block inconclusive, JMJD2A Tudor inh inconclusive and BAZ2B inh inconclusive.
For Cc1ccc(CNC(=O)CN(C(=O)C2(C)CC(=O)N=C3C=CC=CN32)c2cccc(C)c2C)cc1 (centres undefined) the results were HP1b chromo inh 18%, G9a block -11%, JMJD2A Tudor inh -7% and BAZ2B inh 7%.
